Reference: PubChem BioAssay (NCI)
Compounds without any hit were thinned out: in the full panel of roughly 83,000, 20% have a hit.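 48-hour exposure, single concentration, 96-well plates; percent growth endpoint where 0 means no net growth. Active: below 10.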 Calls of active or inactive are those of the source.

Tests used:
Assay in all cases: NCI-60 one-dose screen, 48 h (100 = growth as untreated, 0 = no growth, -100 = all killed)
Settings in all cases: 10 µM unless noted
DU-145 prostate = tested on: DU-145 prostate
K-562 leukemia = tested on: K-562 leukemia
MALME-3M melanoma = tested on: MALME-3M melanoma
MDA-MB-231 breast = tested on: MDA-MB-231 breast
RXF 393 renal = tested on: RXF 393 renal
SF-268 CNS = tested on: SF-268 CNS
SF-295 CNS = tested on: SF-295 CNS
SF-539 CNS = tested on: SF-539 CNS
UACC-257 melanoma = tested on: UACC-257 melanoma
M14 melanoma = tested on: M14 melanoma
HCT-15 colon = tested on: HCT-15 colon
HT29 colon = tested on: HT29 colon
SNB-75 CNS = tested on: SNB-75 CNS
SNB-19 CNS = tested on: SNB-19 CNS
U251 CNS = tested on: U251 CNS
PC-3 prostate = tested on: PC-3 prostate
SK-MEL-5 melanoma = tested on: SK-MEL-5 melanoma
UACC-62 melanoma = tested on: UACC-62 melanoma
LOX IMVI melanoma = tested on: LOX IMVI melanoma
SK-MEL-28 melanoma = tested on: SK-MEL-28 melanoma

Measured: growth

BrC1CC(Br)c2c1c1c(c3c2C(Br)CC3Br)C(Br)CC1Br (stereo not given)
inactive: DU-145 prostate 115% | K-562 leukemia 80.9% | MALME-3M melanoma 95.7% | MDA-MB-231 breast 98.5% | RXF 393 renal 80.3% | SF-268 CNS 111% | SF-295 CNS 103% | SF-539 CNS 92% | UACC-257 melanoma 105% | M14 melanoma 97.7% | HCT-15 colon 97.6% | HT29 colon 86.7% | SNB-75 CNS 68.6% | SNB-19 CNS 98.7% | U251 CNS 88.7% | PC-3 prostate 81.5% | SK-MEL-5 melanoma 99.8% | UACC-62 melanoma 82.4% | LOX IMVI melanoma 73.7% | SK-MEL-28 melanoma 119%

COc1ccc2c(c1)sc1nc(-c3ccc(N(C)C)cc3)cn12
inactive: DU-145 prostate 103% | K-562 leukemia 80% | MALME-3M melanoma 112% | MDA-MB-231 breast 122% | RXF 393 renal 114% | SF-268 CNS 93.1% | SF-295 CNS 98.7% | SF-539 CNS 99.4% | UACC-257 melanoma 95.8% | M14 melanoma 103% | HCT-15 colon 116% | HT29 colon 113% | SNB-75 CNS 162% | SNB-19 CNS 95.3% | U251 CNS 98.3% | PC-3 prostate 60.6% | SK-MEL-5 melanoma 108% | UACC-62 melanoma 104% | LOX IMVI melanoma 113% | SK-MEL-28 melanoma 144%

COc1cnc2c(c1)C(=O)c1c-2n(CCCN2CCOCC2)c(=O)c2cc(F)ccc12
inactive: K-562 leukemia 12.4% | MDA-MB-231 breast 40.6% | SNB-19 CNS 14.5% | PC-3 prostate 12.1% | SK-MEL-28 melanoma 18.6%
active: DU-145 prostate 3.8% | MALME-3M melanoma -31.8% | RXF 393 renal -30.1% | SF-268 CNS 3.55% | SF-295 CNS -21.1% | SF-539 CNS -61.4% | UACC-257 melanoma -10.6% | M14 melanoma 0.95% | HCT-15 colon 8.29% | HT29 colon -27.5% | SNB-75 CNS -19.1% | U251 CNS -27.7% | SK-MEL-5 melanoma -95.1% | UACC-62 melanoma -52% | LOX IMVI melanoma -50.3%

Oc1c(Cl)cc(Cl)c(Cl)c1Cc1c(O)c(Cl)cc(Cl)c1Cl
inactive: DU-145 prostate 28.2% | RXF 393 renal 15.1% | SF-268 CNS 17.5% | SF-539 CNS 21.4% | M14 melanoma 16.3% | HCT-15 colon 11.5% | HT29 colon 13.1% | SNB-75 CNS 46.9% | SNB-19 CNS 23% | U251 CNS 15% | LOX IMVI melanoma 26.2% | SK-MEL-28 melanoma 22.4%
active: K-562 leukemia 4.84% | MALME-3M melanoma -21.1% | MDA-MB-231 breast -13.5% | SF-295 CNS -42.4% | UACC-257 melanoma 9.73% | PC-3 prostate -6.08% | SK-MEL-5 melanoma -72.7% | UACC-62 melanoma 2.95%

CCSc1nc(-c2ccc(F)cc2)c(C#N)c(=O)[nH]1
inactive: DU-145 prostate 122% | K-562 leukemia 124% | MALME-3M melanoma 85.1% | MDA-MB-231 breast 114% | RXF 393 renal 104% | SF-268 CNS 116% | SF-295 CNS 103% | SF-539 CNS 108% | UACC-257 melanoma 102% | M14 melanoma 110% | HCT-15 colon 104% | HT29 colon 106% | SNB-75 CNS 93.5% | SNB-19 CNS 107% | U251 CNS 107% | PC-3 prostate 127% | SK-MEL-5 melanoma 101% | UACC-62 melanoma 97.5% | LOX IMVI melanoma 95.4% | SK-MEL-28 melanoma 108%

CC1CN(C2CCCCC2)C(=O)NC1=O (stereo not given)
inactive: DU-145 prostate 113% | K-562 leukemia 103% | MALME-3M melanoma 108% | MDA-MB-231 breast 104% | RXF 393 renal 110% | SF-268 CNS 105% | SF-295 CNS 108% | SF-539 CNS 106% | UACC-257 melanoma 109% | M14 melanoma 99.3% | HCT-15 colon 104% | HT29 colon 105% | SNB-75 CNS 93.4% | SNB-19 CNS 97.4% | U251 CNS 110% | PC-3 prostate 94% | SK-MEL-5 melanoma 105% | UACC-62 melanoma 87.5% | LOX IMVI melanoma 101% | SK-MEL-28 melanoma 116%

C#C[C@]1(O)CCC2C3CCc4cc(O)ccc4C3CC[C@@]21C (stereo not given in full)
inactive: DU-145 prostate 60.8% | K-562 leukemia 12.7% | MALME-3M melanoma 43% | MDA-MB-231 breast 66.7% | RXF 393 renal 51.5% | SF-268 CNS 47.7% | SF-295 CNS 22.6% | SF-539 CNS 21% | UACC-257 melanoma 75.2% | M14 melanoma 20.4% | HCT-15 colon 31.9% | HT29 colon 11.7% | SNB-75 CNS 38.8% | SNB-19 CNS 53.1% | U251 CNS 32.2% | PC-3 prostate 64.9% | UACC-62 melanoma 30.5% | LOX IMVI melanoma 41.8% | SK-MEL-28 melanoma 59.2%
active: SK-MEL-5 melanoma 8.95%

COC(=O)C1=CCC(n2cnc3c(N)ncnc32)O1 (stereo not given)
active: RXF 393 renal -7.73%
inactive: DU-145 prostate 113% | K-562 leukemia 91.8% | MALME-3M melanoma 108% | MDA-MB-231 breast 98.5% | SF-268 CNS 121% | SF-295 CNS 113% | SF-539 CNS 98% | UACC-257 melanoma 105% | M14 melanoma 105% | HCT-15 colon 109% | HT29 colon 103% | SNB-75 CNS 98.1% | SNB-19 CNS 104% | U251 CNS 104% | PC-3 prostate 98% | SK-MEL-5 melanoma 104% | UACC-62 melanoma 92.8% | LOX IMVI melanoma 96.4% | SK-MEL-28 melanoma 115%
